# Where “and” joins values, the source holds several entries; their conditions need not be identical. Equal entries are not always repeated. The source holds several records for some structures; these can differ, active in one and inactive in another. Calls of active or inactive are those of the source. How the source made its calls: active means hit-call score of the fitted dose curve at least 0.9, where 1 is the maximum; inactive means score below 0.9.
# Columns and labels:
# Settings in all cases: mRNA level, 48 h; actives raise or lower the signal
# [1] = read-out: Lipoprotein lipase (LPL), LPL (gene 4023); assay: LTEA_HepaRG_LPL: Life Technologies and Expression Analysis (LTEA) Assay for Lipoprotein lipase (LPL) using HepaRG (AID 2283515)
# Summary of the method: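 Differentiated HepaRG cells, plated 48 h, then exposed 48 h in serum-free induction medium to 8 concentrations (top 100 uM, half-log steps) in 0.5% DMSO, duplicate. LPL mRNA measured by qRT-PCR, normalized to ACTB, GAPDH and POLR2A.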
# [2] = read-out: MicroRNA 122 (MIR122), gene 406906; assay: LTEA_HepaRG_MIR122: Life Technologies and Expression Analysis (LTEA) Assay for MicroRNA 122 (MIR122) using HepaRG (AID 2283516); further: the transcript read is the microRNA miR-122
# Summary of the method: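 Differentiated human HepaRG cells in serum-free induction medium exposed 48 h to 8 half-log concentrations from 100 uM in 0.5% DMSO, duplicate. MIR122 quantified by Fluidigm TaqMan qRT-PCR, normalised to ACTB, GAPDH, POLR2A; fold change fitted bidirectionally versus DMSO.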
# [3] = read-out: matrix metalloproteinase-10 (MMP10), MMP10 (gene 4319); assay: LTEA_HepaRG_MMP10: Life Technologies and Expression Analysis (LTEA) Assay for matrix metalloproteinase-10 (MMP10) using HepaRG (AID 2283517)
# Summary of the method: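 Differentiated HepaRG cells in serum-free induction medium exposed 48 h in duplicate to 8-point half-log series up to 100 uM in 0.5% DMSO. mRNA quantified by qRT-PCR, normalised to ACTB, GAPDH, POLR2A; bidirectional fit versus DMSO.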
# MYC, MYC (gene 4609) = assay: LTEA_HepaRG_MYC: Life Technologies and Expression Analysis (LTEA) Assay for MYC using HepaRG (AID 2283518)
# Summary of the method: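 Differentiated human HepaRG cells, plated 48 h then switched to serum-free induction medium, were exposed in duplicate for 48 h to 8-point half-log series up to 100 uM in 0.5% DMSO. MYC mRNA measured by qRT-PCR, normalized to ACTB/GAPDH/POLR2A.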
# [4] = read-out: matrix metalloproteinase-3 (MMP3), MMP3 (gene 4314); assay: LTEA_HepaRG_MMP3: Life Technologies and Expression Analysis (LTEA) Assay for matrix metalloproteinase-3 (MMP3) using HepaRG (AID 2283519)
# Summary of the method: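 HepaRG cells (~100,000/well) in serum-free induction medium were dosed in duplicate for 48 h with an 8-point half-log series from 100 uM, 0.5% DMSO. MMP3 mRNA was quantified by Fluidigm TaqMan qRT-PCR, normalized to three housekeeping genes.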
# [5] = read-out: Paternally Expressed 10 (PEG10), PEG10 (gene 23089); assay: LTEA_HepaRG_PEG10: Life Technologies and Expression Analysis (LTEA) Assay for Paternally Expressed 10 (PEG10) using HepaRG (AID 2283520)
# Summary of the method: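 Differentiated HepaRG cells exposed 48 h in serum-free induction medium to eight half-log concentrations topping at 100 uM, 0.5% DMSO, in duplicate. PEG10 mRNA quantified by TaqMan qRT-PCR, normalized to ACTB, GAPDH and POLR2A; bidirectional fit versus DMSO.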
# [6] = read-out: Nuclear factor NF-kappa-B p105 subunit (Homo sapiens) (UniProt P19838); assay: LTEA_HepaRG_NFKB1: Life Technologies and Expression Analysis (LTEA) Assay for Nuclear Factor Kappa B Subunit 1 (NFKB1) using HepaRG (AID 2283521);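 further: TaqMan qRT-PCR transcript normalised to ACTB GAPDH and POLR2A housekeeping genes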
# Summary of the method: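 Differentiated human HepaRG cells in serum-free induction medium with 0.5% DMSO were exposed for 48 h to eight half-log concentrations, top 100 uM, in duplicate. NFKB1 mRNA measured by Fluidigm TaqMan qRT-PCR, normalised to ACTB, GAPDH and POLR2A; bidirectional fit versus DMSO.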
# [7] = read-out: Protein phosphatase 2A (PPP2R4), PTPA (gene 5524); assay: LTEA_HepaRG_PPP2R4: Life Technologies and Expression Analysis (LTEA) Assay for Protein phosphatase 2A (PPP2R4) using HepaRG (AID 2283522)
# Summary of the method: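 Differentiated human HepaRG cells in serum-free induction medium were exposed 48 h to 8 concentrations (top 100 µM, half-log steps, duplicate) in 0.5% DMSO. PPP2R4 mRNA was measured by TaqMan qRT-PCR, normalised to ACTB, GAPDH and POLR2A, and fitted bidirectionally versus DMSO.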
# [8] = read-out: Phosphatase and tensin (PTEN), PTEN (gene 5728); assay: LTEA_HepaRG_PTEN: Life Technologies and Expression Analysis (LTEA) Assay for Phosphatase and tensin (PTEN) using HepaRG (AID 2283523)
# Summary of the method: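 HepaRG cells, 48 h after plating, exposed in duplicate for 48 h in serum-free induction medium to 8 half-log concentrations up to 100 uM (0.5% DMSO). PTEN mRNA by qRT-PCR, normalized to ACTB, GAPDH, POLR2A; bidirectional fit versus DMSO.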
# [9] = read-out: solute carrier (SLC22A1), SLC22A1 (gene 6580); assay: LTEA_HepaRG_SLC22A1: Life Technologies and Expression Analysis (LTEA) Assay for solute carrier (SLC22A1) using HepaRG (AID 2283524)
# Summary of the method: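 Differentiated human HepaRG cells in serum-free induction medium, exposed 48 h in duplicate to 8-point half-log series from 100 µM top in 0.5% DMSO. SLC22A1 mRNA by TaqMan qRT-PCR normalized to ACTB, GAPDH, POLR2A; bidirectional fit versus DMSO.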
# [10] = read-out: Pyruvate Dehydrogenase Kinase 4 (PDK4), PDK4 (gene 5166); assay: LTEA_HepaRG_PDK4: Life Technologies and Expression Analysis (LTEA) Assay for Pyruvate Dehydrogenase Kinase 4 (PDK4) using HepaRG (AID 2283525)
# Summary of the method: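 HepaRG cells plated 48 h, then switched to serum-free induction medium and exposed in duplicate for 48 h to 8 half-log concentrations from 100 uM in 0.5% DMSO. PDK4 mRNA measured by qRT-PCR, normalized to ACTB, GAPDH and POLR2A; bidirectional fit versus DMSO.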
# [11] = read-out: NAD(P)H dehydrogenase [quinone] 1 (NQO1), NQO1 (gene 1728); assay: LTEA_HepaRG_NQO1: Life Technologies and Expression Analysis (LTEA) Assay for NAD(P)H dehydrogenase [quinone] 1 (NQO1) using HepaRG (AID 2283526)
# Summary of the method: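 Differentiated human HepaRG cells in serum-free induction medium, dosed in duplicate for 48 h at 8 half-log concentrations up to 100 uM in 0.5% DMSO. NQO1 mRNA by qRT-PCR normalized to ACTB, GAPDH, POLR2A; bidirectional fit versus DMSO baseline.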
# [12] = read-out: Nuclear factor erythroid 2-related factor 2 (Homo sapiens) (UniProt Q16236); assay: LTEA_HepaRG_NFE2L2: Life Technologies and Expression Analysis (LTEA) Assay for Nuclear factor erythroid 2-related factor 2 (NFE2L2) Transcription Factor using HepaRG (AID 2283527);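 on outcome: TaqMan qRT-PCR transcript level normalised to ACTB GAPDH and POLR2A housekeeping genes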
# Summary of the method: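 Differentiated human HepaRG cells, serum-free induction medium, exposed 48 h in duplicate to eight half-log concentrations up to 100 uM in 0.5% DMSO. NFE2L2 mRNA by Fluidigm TaqMan qRT-PCR, normalised to ACTB, GAPDH, POLR2A; bidirectional change versus DMSO.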
# [13] = read-out: succinate dehydrogenase complex iron sulfur subunit B (SDHB), SDHB (gene 6390); assay: LTEA_HepaRG_SDHB: Life Technologies and Expression Analysis (LTEA) Assay for succinate dehydrogenase complex iron sulfur subunit B (SDHB) using HepaRG (AID 2283528)
# Summary of the method: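 HepaRG cells (~100,000/well, plated 48 h) exposed in duplicate for 48 h in serum-free induction medium to 8-point half-log series from 100 uM in 0.5% DMSO; mRNA by qRT-PCR normalised to ACTB, GAPDH, POLR2A; bidirectional fit versus DMSO.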
# [14] = read-out: Signal transducer and activator of transcription 3 (Homo sapiens) (UniProt P40763); assay: LTEA_HepaRG_STAT3: Life Technologies and Expression Analysis (LTEA) Assay for Signal transducer and activator of transcription (STAT3) using HepaRG (AID 2283529)
# Summary of the method: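 Differentiated HepaRG cells, serum-free induction medium, dosed 48 h in duplicate, 8 half-log concentrations from 100 uM in 0.5% DMSO. STAT3 mRNA by qRT-PCR, normalised to ACTB, GAPDH, POLR2A; bidirectional fit versus DMSO.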
# [15] = read-out: solute carrier (SLCO1B1), SLCO1B1 (gene 10599); assay: LTEA_HepaRG_SLCO1B1: Life Technologies and Expression Analysis (LTEA) Assay for solute carrier (SLCO1B1) using HepaRG (AID 2283530)
# Summary of the method: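 Differentiated human HepaRG cells, plated 48 h, switched to serum-free induction medium and exposed in duplicate for 48 h to 8 half-log concentrations (top 100 uM) in 0.5% DMSO. SLCO1B1 mRNA by TaqMan qRT-PCR, normalized to ACTB/GAPDH/POLR2A.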
# [16] = read-out: sulfotransferase 2A1 (SULT2A1), SULT2A1 (gene 6822); assay: LTEA_HepaRG_SULT2A1: Life Technologies and Expression Analysis (LTEA) Assay for sulfotransferase 2A1 (SULT2A1) using HepaRG (AID 2283531)
# Summary of the method: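 Differentiated human HepaRG cells in serum-free induction medium were exposed for 48 h to eight half-log concentrations (top 100 uM, 0.5% DMSO). SULT2A1 mRNA was measured by qRT-PCR, normalized to ACTB, GAPDH and POLR2A, and fitted bidirectionally against DMSO.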
# [17] = read-out: Transforming Growth Factor (TGFA), TGFA (gene 7039); assay: LTEA_HepaRG_TGFA: Life Technologies and Expression Analysis (LTEA) Assay for Transforming Growth Factor (TGFA) using HepaRG (AID 2283532)
# Summary of the method: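 Differentiated HepaRG cells exposed 48 hours in serum-free induction medium, 0.5% DMSO vehicle, 8-point half-log series from 100 uM, in duplicate. TGFA mRNA by TaqMan qRT-PCR, normalised to ACTB, GAPDH, POLR2A; bidirectional fit versus DMSO.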
# [18] = read-out: Transforming Growth Factor (TGFB1), TGFB1 (gene 7040); assay: LTEA_HepaRG_TGFB1: Life Technologies and Expression Analysis (LTEA) Assay for Transforming Growth Factor (TGFB1) Transporter using HepaRG (AID 2283533)
# Summary of the method: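 Differentiated human HepaRG cells in serum-free induction medium were exposed in duplicate for 48 h to eight concentrations (top 100 uM, half-log steps, 0.5% DMSO). TGFB1 mRNA was quantified by qRT-PCR, normalized to ACTB, GAPDH, POLR2A, and fitted bidirectionally against DMSO.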
# TIMP1, TIMP1 (gene 7076) = assay: LTEA_HepaRG_TIMP1: Life Technologies and Expression Analysis (LTEA) Assay for TIMP1 using HepaRG (AID 2283534);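 on outcome: TaqMan qRT-PCR signal normalized to ACTB GAPDH and POLR2A housekeeping genes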
# Summary of the method: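 Differentiated human HepaRG cells in serum-free induction medium were exposed 48 h to chemicals (8 half-log concentrations, top 100 uM, 0.5% DMSO). TIMP1 mRNA was quantified by TaqMan qRT-PCR, normalized to ACTB/GAPDH/POLR2A; bidirectional fit versus DMSO.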
# Chain of Signal transducer and activator of transcription 3 (Homo sapiens) (P40763 whole entry, looked up): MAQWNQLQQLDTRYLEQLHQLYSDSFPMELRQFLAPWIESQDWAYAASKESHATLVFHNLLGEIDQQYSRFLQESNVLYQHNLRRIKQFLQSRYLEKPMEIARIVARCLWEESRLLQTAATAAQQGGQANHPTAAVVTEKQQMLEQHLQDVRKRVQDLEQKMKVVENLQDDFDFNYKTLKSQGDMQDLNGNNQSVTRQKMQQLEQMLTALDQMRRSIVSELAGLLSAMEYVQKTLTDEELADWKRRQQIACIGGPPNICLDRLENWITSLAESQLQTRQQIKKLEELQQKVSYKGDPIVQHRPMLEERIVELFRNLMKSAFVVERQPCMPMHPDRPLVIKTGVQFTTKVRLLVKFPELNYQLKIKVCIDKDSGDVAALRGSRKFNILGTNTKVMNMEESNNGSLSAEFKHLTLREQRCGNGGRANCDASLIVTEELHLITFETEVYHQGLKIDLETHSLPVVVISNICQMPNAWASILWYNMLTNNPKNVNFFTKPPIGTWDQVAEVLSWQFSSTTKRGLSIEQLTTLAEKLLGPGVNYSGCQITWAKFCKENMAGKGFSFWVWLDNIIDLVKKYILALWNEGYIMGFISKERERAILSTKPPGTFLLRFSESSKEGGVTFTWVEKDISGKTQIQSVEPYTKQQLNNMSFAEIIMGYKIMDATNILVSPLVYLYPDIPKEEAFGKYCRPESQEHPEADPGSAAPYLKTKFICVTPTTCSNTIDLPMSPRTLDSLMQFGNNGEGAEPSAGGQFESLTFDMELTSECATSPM
# Chain of Nuclear factor NF-kappa-B p105 subunit (Homo sapiens) (P19838 whole entry, looked up): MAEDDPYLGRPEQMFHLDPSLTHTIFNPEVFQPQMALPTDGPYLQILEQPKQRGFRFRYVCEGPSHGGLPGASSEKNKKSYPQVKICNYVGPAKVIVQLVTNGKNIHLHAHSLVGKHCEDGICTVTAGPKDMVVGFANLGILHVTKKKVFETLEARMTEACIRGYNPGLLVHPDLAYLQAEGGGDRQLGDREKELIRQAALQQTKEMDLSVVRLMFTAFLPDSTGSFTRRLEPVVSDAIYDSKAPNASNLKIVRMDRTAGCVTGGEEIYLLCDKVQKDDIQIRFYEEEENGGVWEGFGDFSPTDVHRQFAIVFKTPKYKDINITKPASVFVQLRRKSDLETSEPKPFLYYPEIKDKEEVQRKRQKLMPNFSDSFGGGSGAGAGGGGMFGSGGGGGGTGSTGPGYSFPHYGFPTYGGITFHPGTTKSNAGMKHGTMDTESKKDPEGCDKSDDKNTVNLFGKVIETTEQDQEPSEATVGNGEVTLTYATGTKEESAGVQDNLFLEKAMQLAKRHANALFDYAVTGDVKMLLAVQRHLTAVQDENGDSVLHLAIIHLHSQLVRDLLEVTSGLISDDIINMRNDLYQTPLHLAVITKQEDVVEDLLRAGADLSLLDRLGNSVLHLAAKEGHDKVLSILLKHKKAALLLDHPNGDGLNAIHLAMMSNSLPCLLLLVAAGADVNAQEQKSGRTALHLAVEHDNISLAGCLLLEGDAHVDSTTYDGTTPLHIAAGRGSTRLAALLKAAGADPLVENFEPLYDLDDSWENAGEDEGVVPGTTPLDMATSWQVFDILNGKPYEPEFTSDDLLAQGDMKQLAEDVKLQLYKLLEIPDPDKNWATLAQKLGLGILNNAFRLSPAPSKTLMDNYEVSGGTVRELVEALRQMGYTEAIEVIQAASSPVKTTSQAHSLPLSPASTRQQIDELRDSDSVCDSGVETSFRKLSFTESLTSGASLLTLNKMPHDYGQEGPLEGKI
# Chain of Nuclear factor erythroid 2-related factor 2 (Homo sapiens) (Q16236 whole entry, looked up): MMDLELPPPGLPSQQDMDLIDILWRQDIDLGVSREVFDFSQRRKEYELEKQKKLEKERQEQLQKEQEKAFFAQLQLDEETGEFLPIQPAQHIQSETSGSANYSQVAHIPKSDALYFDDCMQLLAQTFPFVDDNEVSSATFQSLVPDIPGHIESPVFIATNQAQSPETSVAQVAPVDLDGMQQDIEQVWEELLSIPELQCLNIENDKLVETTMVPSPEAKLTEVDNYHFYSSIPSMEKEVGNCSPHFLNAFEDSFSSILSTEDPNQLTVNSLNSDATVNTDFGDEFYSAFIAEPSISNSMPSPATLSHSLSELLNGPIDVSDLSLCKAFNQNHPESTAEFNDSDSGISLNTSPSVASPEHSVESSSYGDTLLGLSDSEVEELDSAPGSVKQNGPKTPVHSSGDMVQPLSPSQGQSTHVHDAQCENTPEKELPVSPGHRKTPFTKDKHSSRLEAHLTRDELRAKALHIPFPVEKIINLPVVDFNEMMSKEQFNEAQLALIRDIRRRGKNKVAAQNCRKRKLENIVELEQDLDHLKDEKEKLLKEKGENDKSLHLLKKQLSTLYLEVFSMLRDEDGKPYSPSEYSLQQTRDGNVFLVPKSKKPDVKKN
structure (smiles),measurement,setting,value
N#CC(CCc1ccc(Cl)cc1)(Cn1cncn1)c1ccccc1 (stereo not given),AC50,[1],50 µM (active)
same,AC50,[2],66 µM (active)
same,AC50,[3],74.2 µM (active)
same,AC50,"MYC, MYC (gene 4609)",65.2 µM (active)
same,AC50,[4],86 µM (active)
same,AC50,[5],9.92 µM (active)
same,outcome,[6],inactive
same,outcome,[7],inactive
same,outcome,[8],inactive
same,AC50,[9],71.5 µM (active)
same,outcome,[10],inactive
same,outcome,[11],inactive
same,AC50,[12],72.4 µM (active)
same,outcome,[13],inactive
same,outcome,[14],inactive
same,AC50,[15],83.6 µM (active)
same,AC50,[16],77.2 µM (active)
same,AC50,[17],77 µM (active)
same,AC50,[18],66.7 µM (active)
same,outcome,"TIMP1, TIMP1 (gene 7076)",inactive
CCCN(CCC)c1c([N+](=O)[O-])cc(S(N)(=O)=O)cc1[N+](=O)[O-],AC50,[1],50 µM (active)
same,outcome,[1],inactive
same,AC50,[2],95.7 µM (active)
same,outcome,[2],inactive
same,AC50,[3],74.1 µM (active)
same,outcome,[3],inactive
same,AC50,"MYC, MYC (gene 4609)",86.2 µM (active)
same,outcome,"MYC, MYC (gene 4609)",inactive
same,AC50,[4],83.6 µM (active)
same,outcome,[4],inactive
same,AC50,[5],96.3 µM (active) and 41 µM (active) and 7.55 µM (active)
same,outcome,[6],inactive
same,AC50,[7],72 µM (active)
same,outcome,[7],inactive
same,AC50,[8],93.1 µM (active) and 75.5 µM (active) and 76.5 µM (active)
same,AC50,[9],57 µM (active)
same,outcome,[9],inactive
same,AC50,[10],92.7 µM (active) and 50 µM (active) and 83.9 µM (active)
same,outcome,[11],inactive
same,AC50,[12],79.3 µM (active) and 79.5 µM (active)
same,outcome,[12],inactive
same,AC50,[13],96.3 µM (active) and 50 µM (active) and 84.4 µM (active)
same,AC50,[14],94 µM (active) and 50 µM (active) and 77 µM (active)
same,outcome,[15],inactive
same,AC50,[16],92.1 µM (active) and 76.9 µM (active) and 81 µM (active)
same,outcome,[17],inactive
same,AC50,[18],93.9 µM (active)
same,outcome,[18],inactive
same,AC50,"TIMP1, TIMP1 (gene 7076)",93.9 µM (active)
same,outcome,"TIMP1, TIMP1 (gene 7076)",inactive

# — PubChem BioAssay (EPA / NIEHS)
